# Experimental data published in PubChem BioAssay (NCATS).
# Unmarked numbers belong to inactive results. Inconclusive results are not listed. Some of the results follow. The source made the active and inactive calls. Unless noted, calls follow the shape of the dose curve; as a rule, active = well fitted curve in either direction with a large enough effect (not every such curve was filed as active); inconclusive = small, poorly fitted or top-dose-only effect, or another doubt; inactive = flat fitted curve, though single readings scatter.
# Experiments:
# [1] = AP1 Signaling Pathway (AID 357); details: ME-180 AP-1-bla reporter, EGF-induced, beta-lactamase ratio, 5 h; at 7.69 µM (top of the series) unless noted; also: % is scaled to controls: 0 for no effect and ±100 for the full control effect
# Summary of the method: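 ME-180 cells with beta-lactamase reporter under AP-1 response element, stimulated with EC50 EGF; compounds tested in titration series, 5 h at 37 °C. CCF4 substrate added 2.5 h at room temperature; 460/530 nm emission ratio gave %activity and AC50.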
# [2] = NFAT Signaling Pathway (AID 444); details: Jurkat NFAT-bla M1, carbachol, beta-lactamase ratio, 5 h; at 7.69 µM (top of the series) unless noted;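 also: carbachol stimulus at about its EC50 of 1 µM final; % is scaled to controls: 0 for no effect and ±100 for the full control effect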
# Summary of the method: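 Jurkat cells carrying an NFAT-driven β-lactamase reporter and co-transfected muscarinic M1 receptor were treated with compound plus carbachol (1 uM final, an EC50 level) for 5 h at 37 °C. CCF4 loading followed for 1 h at RT; 460/530 nm ratio gave %activity.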
# [3] = Stat Signaling Pathway (AID 446); details: ME-180 SIE beta-lactamase reporter, IL-6 stimulated, 5 h; at 7.69 µM (top of the series) unless noted;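 also: ME-180 cervical cancer cells given 40 pM IL-6 alongside compound; SIE-controlled beta-lactamase reporter measured as 460/530 nm FRET emission ratio; % is scaled to controls: 0 for no effect and ±100 for the full control effect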
# Summary of the method: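 ME-180 cells carrying a SIE-driven beta-lactamase reporter are stimulated with 40 pM IL-6 for 5 h at 37C in the presence of compound. The 460/530 nm FRET substrate ratio is read after 2.5 h at RT. Data are normalised to 300 pM IL-6 and to 125 nM JAK inhibitor controls.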
# [4] = target: Glucocorticoid receptor (Homo sapiens) (UniProt P04150); assay: GR-GFP Redistribution (AID 450;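 active = compounds whose dose series gives a full or clear partial fitted curve of increased nuclear translocation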; also: potency is read from the fitted curve at half-maximal effect); details: U2OS GR-GFP nuclear translocation, laser cytometry, 2 h
# [5] = target: Glucocorticoid receptor (Homo sapiens) (UniProt P04150); assay: GR-EFC Redistribution (AID 451; calls by dose curve; also: potency is read from the fitted curve at half-maximal effect); details: CHO-K1 GR-EFC translocation, beta-gal luminescence, 2 h
# Summary of the method: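 CHO-K1 cells stably expressing nuclear-localized β-gal enzyme acceptor and GR fused C-terminally to the enzyme donor fragment; ligand-driven nuclear translocation restores β-gal by complementation. Compounds titrated up to 46 uM final, 2 h at 37 °C; luminescence read.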
# [6] = target: Mitogen-activated protein kinase 10 (Mus musculus) (UniProt Q61831); assay: JNK3 AlphaScreen Assay (AID 530);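 also: kinase came from lysate of stimulated human HepG2 cells; signal reports phosphorylation of biotinylated GST-cJun 1-79 at Ser73 with 10 µM ATP; % is scaled to controls: 0 for no effect and ±100 for the full control effect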
# Summary of the method: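 Inhibitors reduce antibody binding to phosphorylated biotin-cJun, lowering AlphaScreen luminescence. Lysates from HepG2 cells pre-activated by IL-1beta plus TNF-alpha supplied JNK3; compounds were titrated.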
# [7] = target: 3',5'-cyclic-AMP phosphodiesterase 4B (Homo sapiens) (UniProt Q07343); assay: qHTS Assay for Inhibitors of PDE-IV (AID 607; active = well fitted activation curve with a large enough effect in the main read-out, with a control signal flat, not every such curve was filed as active; also: % of control where 0% means no effect)
# Summary of the method: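 HEK293 ACTOne cells with CNG channel (1000/well), endogenous PDE4; membrane potential dye, compounds up to 22.9 uM final. Fluorescence Ex 535/Em 590; RO 20-1724 (100 uM final) as reference.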
# [8] = qHTS screen for small molecules that inhibit ELG1-dependent DNA repair: Hit Confirmation in Cell-Based Luciferin Assay (AID 624247; active = well fitted curve in the direction sought with a large enough effect; an effect the other way counts as inactive or inconclusive; also: % is scaled to controls: 0 for no effect and ±100 for the full control effect)
# Summary of the method: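 Cell-free confirmation: 23 nL compound pin-transferred onto luciferin substrate reagent, then luciferase added. Luminescence read on a CCD imager; loss of signal flags luciferase-reporter interference.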
# [9] = target: ATPase family AAA domain-containing protein 5 (Homo sapiens) (UniProt Q96QE3); assay: HTS assay for small molecules that inhibit ELG1-dependent DNA repair in human embryonic kidney (HEK293T) cells expressing luciferase-tagged ELG1: Hit Confirmation (AID 624248; active = well fitted curve in the direction sought with a large enough effect; an effect the other way counts as inactive or inconclusive; also: potency is read from the fitted curve at half-maximal effect; nearly all actives have a fitted effect of over 55% in size); details: HEK293T ELG1-luciferase levels, luminescence; cells co-treated with 5-fluorouridine
# Summary of the method: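 Cells (2,000/well) received 5-Fluorouridine plus pin-transferred compound or DMSO and were incubated 16 hr at 37 °C, 5% CO2. Luciferase activity was read by ONE-Glo luminescence after 30 min at room temperature; inhibitors suppress the signal.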
# [10] = target: ATPase family AAA domain-containing protein 5 (Homo sapiens) (UniProt Q96QE3); assay: qHTS screen for small molecules that inhibit ELG1-dependent DNA repair in human embryonic kidney (HEK293T) cells expressing luciferase-tagged ELG1: Hit Confirmation using MMS Stimulated ELG1 (AID 624249; active = well fitted curve in the direction sought with a large enough effect; an effect the other way counts as inactive or inconclusive; also: potency is read from the fitted curve at half-maximal effect; nearly all actives have a fitted effect of over 60% in size); details: HEK293T luciferase-tagged ELG1 level
# Summary of the method: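 HEK293T cells carrying ELG1-luciferase, compounds added about 5 h after plating together with MMS at 10 µM final. Luciferase activity read 16 h after compound addition; suppression of signal scored.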
# [11] = qHTS screen for small molecules that inhibit ELG1-dependent DNA repair: Hit Confirmation with MMS Viability (AID 624251; active = well fitted curve in the direction sought with a large enough effect; an effect the other way counts as inactive or inconclusive; also: potency is read from the fitted curve at half-maximal effect; nearly all actives have a fitted effect of over 60% in size); details: Cell viability with MMS
# Summary of the method: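 Reporter HEK293T cells (ELG1-luc) receive compounds about 5 hours after plating, alongside 10 µM MMS, and are scored for viability by CellTiter-Glo following 16 hours of treatment.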
# [12] = target: Luciferin 4-monooxygenase (Photinus pyralis) (UniProt P08659); assay: qHTS screen for small molecules that inhibit ELG1-dependent DNA repair: Hit Confirmation in Biochemical Luciferin Assay (AID 624253; active = well fitted curve in the direction sought with a large enough effect; an effect the other way counts as inactive or inconclusive; also: % is scaled to controls: 0 for no effect and ±100 for the full control effect)
# Summary of the method: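 Cell-free firefly luciferase counterassay: compounds were added to substrate reagent, then luciferase enzyme was added. Luminescence read on a CCD-based imager.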
# [13] = target: Cytochrome P450 1A2 (Homo sapiens) (UniProt P05177); assay: p450-cyp1a2 (AID 410; calls by dose curve; also: potency is read from the fitted curve at half-maximal effect;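 as to activity change, negative = inhibition: -100% = full effect of reference inhibitor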)
# Summary of the method: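 20nM CYP1A2 with 100uM Luciferin-ME (at Km) in 100mM KPO4; compound preincubated 10 min, NADPH regeneration added, 60 min at room temperature. Luciferin quantified by luminescence after detection reagent; normalized to 57 uM furafylline.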
# [14] = target: Cytochrome P450 2D6 (Homo sapiens) (UniProt P10635); assay: qHTS Assay for Inhibitors and Substrates of Cytochrome P450 2D6 (AID 891; active = well fitted curve in the direction sought with a large enough effect; an effect the other way counts as inactive or inconclusive; also: nearly all actives have a fitted effect of over 60% in size; also: potency is read from the fitted curve at half-maximal effect)
# Summary of the method: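 Human CYP2D6 (5 nM) with 30 uM Luciferin-ME EGE (at Km) in 100 mM KPO4, compound preincubated 10 min, then NADPH regeneration system for 60 min at room temperature. Luciferin read by luminescence; normalized to 1.43 uM quinidine.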
# [15] = target: Tumor susceptibility gene 101 protein (Homo sapiens) (UniProt Q99816); assay: qHTS Assay for Iinhibitors of HIV-1 Budding by Blocking the Interaction of PTAP/TSG101: Hit Validation (AID 651600; active = well fitted curve in the direction sought with a large enough effect; an effect the other way counts as inactive or inconclusive; also: % is scaled to controls: 0 for no effect and ±100 for the full control effect; nearly all actives have a fitted effect of over 70% in size)
# Summary of the method: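 Fluorescence polarization binding assay: Tsg101 binding domain (10 uM) mixed with compounds and FITC-labeled PTAP peptide (50 nM) in HEPES pH 7.5, 0.15 M NaCl, 0.01% Tween 20, EDTA, TCEP; 20 min at r.t.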
# Sequence of 3',5'-cyclic-AMP phosphodiesterase 4B (Homo sapiens) (Q07343 whole entry, looked up): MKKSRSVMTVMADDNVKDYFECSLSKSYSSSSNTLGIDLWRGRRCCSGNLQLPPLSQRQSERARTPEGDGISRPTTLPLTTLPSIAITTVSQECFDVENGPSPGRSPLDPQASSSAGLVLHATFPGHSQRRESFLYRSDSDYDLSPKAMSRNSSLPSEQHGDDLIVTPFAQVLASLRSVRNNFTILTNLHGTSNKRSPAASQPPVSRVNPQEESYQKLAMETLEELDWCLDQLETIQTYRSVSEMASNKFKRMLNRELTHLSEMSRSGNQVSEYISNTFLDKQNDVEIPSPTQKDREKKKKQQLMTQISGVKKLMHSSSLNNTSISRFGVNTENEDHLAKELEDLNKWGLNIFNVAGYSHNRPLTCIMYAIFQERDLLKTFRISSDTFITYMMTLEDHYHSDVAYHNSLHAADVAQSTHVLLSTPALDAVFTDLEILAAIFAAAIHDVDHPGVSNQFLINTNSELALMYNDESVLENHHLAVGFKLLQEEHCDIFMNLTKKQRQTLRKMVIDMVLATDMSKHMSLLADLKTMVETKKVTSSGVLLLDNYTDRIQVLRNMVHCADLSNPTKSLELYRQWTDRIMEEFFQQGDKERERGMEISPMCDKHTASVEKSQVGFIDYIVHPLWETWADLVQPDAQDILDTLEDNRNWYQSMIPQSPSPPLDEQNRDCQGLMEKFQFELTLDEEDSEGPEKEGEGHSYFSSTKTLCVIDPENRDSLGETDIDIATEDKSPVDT
# Sequence of Glucocorticoid receptor (Homo sapiens) (P04150 whole entry, looked up, the tested form may be a part): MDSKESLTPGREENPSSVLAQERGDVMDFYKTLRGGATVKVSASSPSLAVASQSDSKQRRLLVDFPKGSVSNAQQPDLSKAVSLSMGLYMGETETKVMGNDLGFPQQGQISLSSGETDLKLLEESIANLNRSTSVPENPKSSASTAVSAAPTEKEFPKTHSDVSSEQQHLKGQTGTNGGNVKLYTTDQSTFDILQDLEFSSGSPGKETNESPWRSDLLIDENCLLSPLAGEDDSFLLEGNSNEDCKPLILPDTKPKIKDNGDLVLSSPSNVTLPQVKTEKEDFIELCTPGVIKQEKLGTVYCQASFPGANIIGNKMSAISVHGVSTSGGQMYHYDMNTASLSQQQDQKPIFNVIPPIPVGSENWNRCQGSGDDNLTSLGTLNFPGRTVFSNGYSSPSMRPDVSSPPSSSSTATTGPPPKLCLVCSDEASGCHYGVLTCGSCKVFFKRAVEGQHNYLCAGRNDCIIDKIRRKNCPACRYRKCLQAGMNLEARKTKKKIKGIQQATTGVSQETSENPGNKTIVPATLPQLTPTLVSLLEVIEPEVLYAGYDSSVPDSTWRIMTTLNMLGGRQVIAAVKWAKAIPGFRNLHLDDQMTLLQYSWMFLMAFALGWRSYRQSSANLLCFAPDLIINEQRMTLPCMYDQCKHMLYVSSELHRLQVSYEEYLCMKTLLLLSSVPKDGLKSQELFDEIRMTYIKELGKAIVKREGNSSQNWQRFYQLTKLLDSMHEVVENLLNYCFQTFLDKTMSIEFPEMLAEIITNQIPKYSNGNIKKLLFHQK
# Sequence of ATPase family AAA domain-containing protein 5 (Homo sapiens) (Q96QE3 whole entry, looked up, the tested form may be a part): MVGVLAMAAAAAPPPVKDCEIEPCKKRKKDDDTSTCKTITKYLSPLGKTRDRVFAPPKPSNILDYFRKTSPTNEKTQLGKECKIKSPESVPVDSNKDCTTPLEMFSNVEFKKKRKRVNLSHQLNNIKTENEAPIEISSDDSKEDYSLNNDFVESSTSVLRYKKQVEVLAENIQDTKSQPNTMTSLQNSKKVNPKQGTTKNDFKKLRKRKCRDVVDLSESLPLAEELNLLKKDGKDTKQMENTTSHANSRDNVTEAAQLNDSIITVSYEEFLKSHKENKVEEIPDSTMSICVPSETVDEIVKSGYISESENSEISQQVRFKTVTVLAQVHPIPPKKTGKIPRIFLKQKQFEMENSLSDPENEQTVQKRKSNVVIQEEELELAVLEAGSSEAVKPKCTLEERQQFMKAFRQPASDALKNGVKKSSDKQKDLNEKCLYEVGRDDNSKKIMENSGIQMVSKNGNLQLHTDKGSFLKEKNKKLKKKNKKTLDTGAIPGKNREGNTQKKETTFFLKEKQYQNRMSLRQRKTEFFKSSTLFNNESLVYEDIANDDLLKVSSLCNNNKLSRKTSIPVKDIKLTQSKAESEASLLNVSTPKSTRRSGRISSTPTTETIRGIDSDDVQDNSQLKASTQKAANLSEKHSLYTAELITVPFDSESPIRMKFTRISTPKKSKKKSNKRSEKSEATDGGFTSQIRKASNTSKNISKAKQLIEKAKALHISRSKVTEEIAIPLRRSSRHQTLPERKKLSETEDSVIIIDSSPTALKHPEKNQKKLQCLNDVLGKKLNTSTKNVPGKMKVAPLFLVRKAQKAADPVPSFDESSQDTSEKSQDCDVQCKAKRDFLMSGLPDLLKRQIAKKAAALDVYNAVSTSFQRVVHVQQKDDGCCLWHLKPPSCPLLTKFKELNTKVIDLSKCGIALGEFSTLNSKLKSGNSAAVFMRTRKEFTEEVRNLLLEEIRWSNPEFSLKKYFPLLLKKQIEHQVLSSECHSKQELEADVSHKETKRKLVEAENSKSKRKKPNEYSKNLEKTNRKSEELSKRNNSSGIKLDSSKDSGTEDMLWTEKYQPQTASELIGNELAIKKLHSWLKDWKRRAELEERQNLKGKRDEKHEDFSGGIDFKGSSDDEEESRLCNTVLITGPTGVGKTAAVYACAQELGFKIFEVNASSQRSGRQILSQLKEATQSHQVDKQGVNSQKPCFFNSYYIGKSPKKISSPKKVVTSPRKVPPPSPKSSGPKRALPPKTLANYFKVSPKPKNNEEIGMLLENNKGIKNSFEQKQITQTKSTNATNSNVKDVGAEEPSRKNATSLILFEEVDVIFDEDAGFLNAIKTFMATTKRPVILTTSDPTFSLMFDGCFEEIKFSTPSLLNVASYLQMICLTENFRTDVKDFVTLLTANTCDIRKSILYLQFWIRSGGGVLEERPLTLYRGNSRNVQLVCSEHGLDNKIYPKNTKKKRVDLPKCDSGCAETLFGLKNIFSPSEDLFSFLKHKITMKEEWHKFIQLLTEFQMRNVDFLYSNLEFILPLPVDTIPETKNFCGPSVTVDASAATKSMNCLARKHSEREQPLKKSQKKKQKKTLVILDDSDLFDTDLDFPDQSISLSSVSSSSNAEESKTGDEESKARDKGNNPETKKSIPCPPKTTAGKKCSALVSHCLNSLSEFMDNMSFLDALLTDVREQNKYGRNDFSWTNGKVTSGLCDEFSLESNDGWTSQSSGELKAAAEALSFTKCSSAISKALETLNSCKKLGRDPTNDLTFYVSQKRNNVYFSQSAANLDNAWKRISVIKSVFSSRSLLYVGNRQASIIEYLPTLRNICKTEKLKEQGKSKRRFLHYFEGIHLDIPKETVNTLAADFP
# Sequence of Cytochrome P450 1A2 (Homo sapiens) (P05177 whole entry, looked up): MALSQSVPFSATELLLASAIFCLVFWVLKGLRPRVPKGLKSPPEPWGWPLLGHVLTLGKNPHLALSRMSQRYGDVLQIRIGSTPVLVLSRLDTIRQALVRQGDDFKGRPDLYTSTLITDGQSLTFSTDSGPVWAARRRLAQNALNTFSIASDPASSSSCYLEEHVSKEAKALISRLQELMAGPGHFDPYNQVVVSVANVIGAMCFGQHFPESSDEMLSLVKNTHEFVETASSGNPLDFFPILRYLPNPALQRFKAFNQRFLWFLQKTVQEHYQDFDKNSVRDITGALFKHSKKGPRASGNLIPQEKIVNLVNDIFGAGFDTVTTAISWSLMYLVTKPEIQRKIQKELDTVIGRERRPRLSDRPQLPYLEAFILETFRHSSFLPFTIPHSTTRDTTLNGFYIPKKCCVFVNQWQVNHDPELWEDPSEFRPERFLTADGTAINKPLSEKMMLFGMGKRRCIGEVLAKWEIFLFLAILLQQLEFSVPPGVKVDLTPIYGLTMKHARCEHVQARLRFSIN
# Sequence of Cytochrome P450 2D6 (Homo sapiens) (P10635 whole entry, looked up): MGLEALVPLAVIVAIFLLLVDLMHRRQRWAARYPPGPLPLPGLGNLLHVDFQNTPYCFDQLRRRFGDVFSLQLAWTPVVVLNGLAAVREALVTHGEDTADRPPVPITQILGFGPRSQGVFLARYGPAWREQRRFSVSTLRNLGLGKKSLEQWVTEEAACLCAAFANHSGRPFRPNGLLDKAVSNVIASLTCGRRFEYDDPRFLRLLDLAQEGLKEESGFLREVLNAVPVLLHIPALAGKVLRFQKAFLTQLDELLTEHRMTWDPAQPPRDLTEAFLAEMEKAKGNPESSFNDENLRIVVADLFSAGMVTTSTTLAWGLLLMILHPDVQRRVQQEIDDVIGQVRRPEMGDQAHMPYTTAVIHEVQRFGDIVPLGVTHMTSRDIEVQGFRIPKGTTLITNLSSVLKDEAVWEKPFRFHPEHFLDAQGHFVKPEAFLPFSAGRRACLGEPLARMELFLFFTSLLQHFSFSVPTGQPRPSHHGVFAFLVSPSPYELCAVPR
# Sequence of Tumor susceptibility gene 101 protein (Homo sapiens) (Q99816 whole entry, looked up, the tested form may be a part): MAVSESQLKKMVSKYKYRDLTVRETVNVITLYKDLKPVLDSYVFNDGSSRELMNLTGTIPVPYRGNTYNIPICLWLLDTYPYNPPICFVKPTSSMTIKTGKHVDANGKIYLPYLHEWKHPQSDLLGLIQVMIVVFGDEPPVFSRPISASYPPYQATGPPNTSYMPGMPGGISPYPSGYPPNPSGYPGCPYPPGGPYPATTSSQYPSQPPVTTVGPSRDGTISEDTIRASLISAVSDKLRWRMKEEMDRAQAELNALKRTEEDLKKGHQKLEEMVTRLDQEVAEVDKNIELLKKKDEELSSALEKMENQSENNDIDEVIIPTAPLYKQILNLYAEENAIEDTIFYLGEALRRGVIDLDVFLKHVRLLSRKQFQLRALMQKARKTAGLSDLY
structure (smiles),measurement,setting,value
C[C@H]1[C@H](C)CC[C@]2(C(=O)O)CC[C@]3(C)C(=CC[C@@H]4[C@]5(C)C[C@H](O)[C@@H](O)[C@@](C)(CO)[C@@H]5[C@H](O)C[C@@]43C)[C@H]12,"activity change, negative = inhibition",[1],-6.13%
same,"activity change, negative = inhibition",[2],27.7%
same,"activity, negative = inhibition",[3],8.93%
same,Potency,[4],> 46 µM
same,Potency,[5],> 9.22 µM
same,Potency,[6],inactive
same,Potency,[7],inactive
Cc1nnc(N/N=C/c2ccccn2)[nH]c1=O,outcome,[8],inactive
same,Potency,[9],2.23 µM (active)
same,Potency,[10],2.5 µM (active)
same,Potency,[11],7.06 µM (active)
same,outcome,[12],inactive
C[C@@H]1CCCC(CC(=O)O)(CC(=O)O)C1,"activity change, negative = inhibition",[1],-2.04%
same,"activity change, negative = inhibition",[2],-0.409%
same,"activity, negative = inhibition",[3],6.41%
same,Potency,[4],> 46 µM
same,Potency,[6],inactive
same,Potency,[7],inactive
N=C(N)SCc1cccc2c(=O)cc(-c3ccccc3)oc12,"activity change, negative = inhibition",[1],28%
same,Potency,[13],0.126 µM (active)
same,Potency,[4],> 46 µM
same,Potency,[5],> 9.22 µM
same,Potency,[6],inactive
same,Potency,[7],inactive
same,Potency,[14],2.51 µM (active)
Oc1ccc2ccccc2c1N=Nc1nccs1,outcome,[15],inactive
O=C(O)c1nn(-c2ccccc2-c2n[nH]c(=O)[nH]c2=O)c(=O)[nH]c1=O,"activity change, negative = inhibition",[1],1.66%
same,Potency,[13],inactive
same,"activity, negative = inhibition",[3],6.32%
same,Potency,[4],> 46 µM
same,Potency,[5],> 9.22 µM
same,Potency,[6],inactive
same,Potency,[7],inactive
same,Potency,[14],inactive
